PBM binding z-score data for 40 sequences are collected here from the supplement of paper PMC6555819.

The test has as its system VDR:RXRa (NR concentration 270 nM, RXRa partner concentration 90 nM). As to the kind of experiment: PBM binding z-score (relative to random genomic background probes); higher = stronger binding; sequences stand for … in GC…GCGATTGACAGCGTAGAATGAAGG
The protocol: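 Protein-binding microarray (Agilent 4x180K custom design, double-stranded 60-nt probes: 5' GC cap, 34-nt variable region, 24-nt constant primer region; full probe sequence given). Purified or IVT nuclear receptor:RXRα heterodimers (3:1 NR:RXRα, mostly 270:90 nM) or homodimers were incubated for 1 h in PBS with 2% milk and no ligand, then detected with Alexa488 antibodies. Fluorescence from o1-orientation probes (~5 replicates averaged) was converted to z-scores against 500 random hg19 background probes. Variable regions are seed direct-repeat (DR0–DR5) sites, all their single-nucleotide variants and half-site ablations.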
For the sequence CGTCCAAGGTCAAAGGGCAGTGAAGAGATGACGG, the PBM binding z-score was 4.65. To CCGTCTGGGGCATAAGGTTACCATAAGCCAGCCC belongs 0.256; to GTACCAATGTGAATAGGTCGTTGATGAGTAGGCG, -0.000523. Take CCGATTGGGGCAAAGGTTACCATACTCAGTACGA: the PBM binding z-score is 1.6.

ACTTTTAGTTGAGACGAGGGCAACCGATAGGTTG returned a PBM binding z-score of 0.832.

AGAACGAGGGCACGCTGAGTTGTTAGCAGAGTAG gave a PBM binding z-score of 1.6. The same measure for GGAACGAGGGCATTAGAGTTGATAGCATGGCGAT: 2.83. The same measure for GATACACGGTCAGCTAGAGGCCAGAGTATGGAAA: -0.349; for CGTCAAAGTTCAACTAAAGTAACGTAAAGCACGC: 4.08; for CTTAGCAGGCCAATCTGGGTCACTCAAGGCTTGA: 0.462.

On to TCTGCTAGGTCAACGATGGTCAGCTAATCTGCTA, for which the PBM binding z-score came to 1.54. The same measure for TAGCCAAGGTCATTGGGCCAGTATAGTACGCATC: 4.87; for ATCGAAAGGTCGTGAGGTGAGCATACAGAAAGGC: 3.19; for CCTTACGGGTCACTCCAGGTTATAGCGTCGGAGT: 4.14. In turn, GATACAGGGTCTGCTAGAGGCCAGAGTATGGAAA registered a PBM binding z-score of -0.492. The same measure for GCTATTAGTTGAAAGGGAAACCGAATGATTCTCG: 0.00748; for TCTTGTCGATCAACAGGAGGTTAAGAAAGATCGA: 0.427; for TAGCCTAGGTCATTGGGCCAGTACAGTACGCATC: 2.19. To TCGAGTAGGTTAGGGGCATTCCGAATGGCGTCGA belongs 0.256; to CCTACTGGGCGATCAGGTCATTGATATCAACGTT, 1.67; to AGAATGAGGTTAAGATCAGGGTAACAGAATACAT, 2. In turn, TCTTGTAGACCAACAGGAGGTTAAGAAAGATCGA displayed a PBM binding z-score of 0.492. ATATGTAGGTTACATCAGGGTCATTCAGGCTATG showed a PBM binding z-score of 5.14. To CAAACTAGGTCACGAAAGGACAAAGTCGAATGAC belongs 4.23; to ATATGTAGGTTACATCCGGGTCATTAAGGCTATG, 4.54.

Regarding CGTAGCAGGCCAATCTGGGTCACTCAAGGCTTGA, the PBM binding z-score was 0.309. The same measure for AGTCAAAGTTCACTAGGTAACGTATGATTCAGCT: 3.93; for CAAACTAGGCCACAGAGGTCAAAGTCCGTGCGTA: 6.29. For the sequence GCTGCTAGGTCAGGTTTGTCAGCTAACGGGTACG, the PBM binding z-score amounted to 0.236. To CCTATTAGTTGACCATAAGGGCAACGGAAGCTCG belongs 0.803.

Turning to AATGCAGGGTCATCGTAGGCCAGAGTACGCACAG, the PBM binding z-score was 5.1. The same measure for TCTAGTTGGTCACGAAGGTCACACACGACGGGTA: 4.98.

In turn, CGTTCAAGGTCAATGCTAGGTCAGTGAAAGCATT showed a PBM binding z-score of 4.78. To CCTTACGGGTCAAGGTTATAGCTCGGGTGGTACG belongs 3.3; to TCATATAGTTAAATGCTAGGTGAAAGTCCGATCT, 0.952; to TCTAGTAGTTGATTAGGGCAACCGAAACAGCGGA, 0.217. TGGCCTAGGTCATTCAGGGGCCAGTATAGAAAGC registered a PBM binding z-score of 2.79. The same measure for CCTGCTAGGTCAATGGTTAGCTAAAGCAGCTCGC: 0.802.

Turning to TCATATAGGTAAATGCTAGGTGATAGTCCGATCT, the PBM binding z-score is 0.757. Regarding CCTAGCAGGCCACTCTGGGTCACTCAAGGCTTGA, the PBM binding z-score was 0.79.
